Measured values as given in PubChem BioAssay AID1159580 (chemical genetic matrix, 2015).
Screen size: about 5,500 compounds; about 2,000 (36%) were called active. Roughly 18% stayed inconclusive and do not appear here. Cut-off read from the data, not from the text of the source: active = normalized growth mostly below about 0.91 (no sharp cut-off); inconclusive = no clear call, values can overlap the other calls; inactive = mostly above about 0.92. The list shows a part of the results.

Experiment: chemical genetic growth profiling, strain panel (AID 1159580);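 note: tested at 20 µM; growth read once vehicle control cultures reached saturation at 30 °C; 1 = growth at the plate median or of vehicle wells; lower values mean less growth of the strain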
Conditions: growth OD

Measured: normalized growth

Cc1cc(C)c2c(-n3cccc3)c(C(=O)c3ccc(Cl)cc3)sc2n1
inactive: S. cerevisiae deletion strains, locus YAL013W, strain DEP1, stronger effect = lower value 0.996 | S. cerevisiae deletion strains, locus YBR229C, strain ROT2, stronger effect = lower value 1.01 | S. cerevisiae deletion strains, locus YCL061C, strain MRC1, stronger effect = lower value 1 | S. cerevisiae deletion strains, locus YDL101C, strain DUN1, stronger effect = lower value 0.979 | S. cerevisiae deletion strains, locus YDR150W, strain NUM1, stronger effect = lower value 0.9 | S. cerevisiae deletion strains, locus YEL061C, strain CIN8, stronger effect = lower value 1 | S. cerevisiae deletion strains, locus YGR078C, strain PAC10, stronger effect = lower value 1.01 | S. cerevisiae deletion strains, locus YGR229C, strain SMI1, stronger effect = lower value 0.99 | S. cerevisiae deletion strains, locus YHR030C, strain SLT2, stronger effect = lower value 0.884 | S. cerevisiae deletion strains, locus YHR087W, strain rtc3, stronger effect = lower value 0.98 | S. cerevisiae deletion strains, locus YJL187C, strain SWE1, stronger effect = lower value 1.01 | S. cerevisiae deletion strains, locus YJR043C, strain POL32, stronger effect = lower value 1.01 | S. cerevisiae deletion strains, locus YJR075W, strain HOC1, stronger effect = lower value 0.987 | S. cerevisiae deletion strains, locus YLR039C, strain RIC1, stronger effect = lower value 0.903 | S. cerevisiae deletion strains, locus YLR058C, strain SHM2 (second series), stronger effect = lower value 1.01 | S. cerevisiae deletion strains, locus YLR085C, strain ARP6, stronger effect = lower value 0.961 | S. cerevisiae deletion strains, locus YLR262C, strain YPT6, stronger effect = lower value 0.95 | S. cerevisiae deletion strains, locus YML094W, strain GIM5, stronger effect = lower value 0.935 | S. cerevisiae deletion strains, locus YMR219W, strain ESC1, stronger effect = lower value 1.01 | S. cerevisiae deletion strains, locus YMR263W, strain SAP30, stronger effect = lower value 0.997 | S. cerevisiae deletion strains, locus YMR307W, strain GAS1, stronger effect = lower value 0.891 | S. cerevisiae deletion strains, locus YNL153C, strain GIM3, stronger effect = lower value 0.984 | S. cerevisiae deletion strains, locus YNL298W, strain CLA4 (second series), stronger effect = lower value 0.984 | S. cerevisiae deletion strains, locus YNL322C, strain KRE1, stronger effect = lower value 0.997 | S. cerevisiae deletion strains, locus YNR030W, strain Alg12, stronger effect = lower value 0.95 | S. cerevisiae deletion strains, locus YPL055C, strain LGE1, stronger effect = lower value 0.957 | S. cerevisiae deletion strains, locus YPL241C, strain CIN2, stronger effect = lower value 1 | S. cerevisiae deletion strains, locus YPR135W, strain CTF4, stronger effect = lower value 0.893 | S. cerevisiae strains, strain wild type, stronger effect = lower value 0.986
